From PubChem BioAssay
Most compounds without a hit are left out; they make up all but 4.2% or so of the library.
Wnt bcat act – Wnt/beta-catenin pathway activation; activation, % at 9.35 µM; 300,000 compounds, 1.2% hits; Wnt/beta-catenin reporter cell assay, activator, plate reader; in the data active = activation above about 30%, passing the limit was not always enough; inconclusive = no clear call, values can overlap the other calls;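 note: 0% = neutral control wells and 100% = positive control wells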
esBAF inh – blocks esBAF chromatin remodeling in mouse ES cells; Bmi1-luciferase knock-in reporter, 24 h; 100% = twice the neutral-well signal; reporter increase, % at 12.5 µM; 350,000 compounds, 2% hits; in the data active = activation above about 40%; inconclusive = no clear call, values can overlap the other calls;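 note: 0% = median of the plate's neutral control wells and 100% = double that signal; a rise in the Bmi1 reporter signal indicates esBAF inhibition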
DAX1 inh – inhibitors of DAX1 repression of SF-1 activated StAR promoter. HEK293T StAR-luciferase reporter, SF-1/DAX-1 repression relief. inhibition, % at 6.8 µM. 370,000 compounds, 1.1% hits. AID 652010;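 active = inhibition above the mean over all tested compounds plus 3 SD, cut at about 3.6% in these data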;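 note: 0% = DAX-1 cells with DMSO and 100% = cells lacking DAX-1 with DMSO; higher inhibition means more luminescence from relief of DAX-1 repression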
ssDAF-12 act – S. stercoralis DAF-12 activation, primary screen | activation, % at 6.8 µM | 370,000 compounds, 1% hits | HEK293 ssDAF-12/GRIP1 lit1-tk-luc reporter, luminescence; % of 3 µM dafachronic acid response;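 active = activation above the mean over all tested compounds plus 3 SD, cut at about 0.9% in these data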;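 note: 0% = DMSO-only wells and 100% = 3 µM delta7-dafachronic acid wells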
hgDAF12 agonist – hgDAF-12 agonism, primary luciferase screen. HEK293 GAL4-hgDAF12 UAS-luciferase reporter, agonist luminescence; normalized to butyrate control. activation, % at 6.8 µM. 370,000 compounds, 1.8% hits. AID 687014;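 active = activation above a cutoff set at the mean of all screened compounds plus 3 SD, cut at about 10% in these data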;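 note: 0% = DMSO wells and 100% = sodium butyrate wells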
hcDAF-12 act – activators of H. contortus DAF-12 nuclear receptor; HEK293 hcDAF-12 lit1-tk-luc reporter, luminescence; 0% DMSO, 100% Δ7-dafachronic acid; activation, % at 6.8 µM; 370,000 compounds, 1.4% hits;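 active = activation above the mean of all tested compounds plus 3 SD, cut at about 5.5% in these data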;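 note: 100% = response to 3 µM Δ7-dafachronic acid high control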
* = called active by the depositor.

O=C(C[C@H]1CC[C@@H]2[C@H](COC[C@@H](O)CN2S(=O)(=O)c2cccc(Cl)c2)O1)NC1CCCC1 was read as esBAF inh 3.
Screening CCOc1ccc(-c2noc(-c3ccncc3)n2)cc1OCC returned Wnt bcat act 2, esBAF inh 11, DAX1 inh 0, ssDAF-12 act 0, hgDAF12 agonist 0 and hcDAF-12 act 1.
Screening O=C(Nc1ccc(F)cc1)N1C[C@H]2[C@@H](c3ccccc31)[C@H](CO)N2C(=O)c1ccccc1 returned esBAF inh 8.
For COc1ccc(-c2cc3nc[nH]c(=O)c3s2)cc1 the results were Wnt bcat act 34*, esBAF inh 7, DAX1 inh 1, ssDAF-12 act 0, hgDAF12 agonist 11* and hcDAF-12 act 1.
Screening COc1ccc(Cl)cc1N1C(=O)CC(Sc2ccccc2N)C1=O (configuration not stated) returned Wnt bcat act -2, DAX1 inh 0, ssDAF-12 act 1.6*, hgDAF12 agonist 3 and hcDAF-12 act -1.
Screening CC(=O)c1cc(-c2csc(C=O)c2)c(=O)n2c1CCC2 returned DAX1 inh 0, ssDAF-12 act -1, hgDAF12 agonist -3 and hcDAF-12 act 0.
`CNC(=O)NC(=O)Cn1cnc2sc(-c3ccccc3)cc2c1=O` gave Wnt bcat act 2, DAX1 inh 0, ssDAF-12 act -1, hgDAF12 agonist 2 and hcDAF-12 act -2.
For NC1=NC2(CCCCCC2)n2c(nc3ccccc32)N1 the results were esBAF inh -6, DAX1 inh -1, ssDAF-12 act -2, hgDAF12 agonist -1 and hcDAF-12 act 0.
`N=C1C(c2nc3ccccc3s2)=C(O)CN1Cc1ccccc1` gave esBAF inh 48*, DAX1 inh 0, ssDAF-12 act -1, hgDAF12 agonist 1 and hcDAF-12 act 1.
O=C(Nc1ccccc1F)N[C@H]1CC[C@@H](CCNC(=O)C2CCC2)O[C@H]1CO was read as esBAF inh 1.
Screening CN=c1scc(C)n1/N=C/c1ccc(O)cc1 returned esBAF inh 26, DAX1 inh 3, ssDAF-12 act 0, hgDAF12 agonist 2 and hcDAF-12 act 1.
`C[C@H](CO)N1C[C@H](C)[C@H](CN(C)CC2CC2)Oc2cc(C3=CCCC3)ccc2S1(=O)=O` gave esBAF inh -7.
Screening c1cncc(CNc2nc(-c3cccnc3)nc3ccccc23)c1 returned Wnt bcat act 0, esBAF inh 1, DAX1 inh -1, ssDAF-12 act -1, hgDAF12 agonist 0 and hcDAF-12 act -1.
For C/C(=N\Nc1cccc2cccnc12)c1ccc(N)cc1 the results were Wnt bcat act 2, esBAF inh 64*, DAX1 inh 0, ssDAF-12 act -1, hgDAF12 agonist 2 and hcDAF-12 act 3.
`C[C@@H]1CN([C@@H](C)CO)C(=O)c2cc(NC(=O)C3CCCCC3)ccc2O[C@@H]1CN(C)S(=O)(=O)c1cn(C)cn1` gave esBAF inh -2.
`O=C(NCc1cccs1)c1noc2c1CCCCC2` gave esBAF inh 10, DAX1 inh 1, ssDAF-12 act -1, hgDAF12 agonist 10* and hcDAF-12 act 0.
`O=C(NC1CCCC1)c1noc2c1CCCCC2` gave Wnt bcat act 43*, DAX1 inh 2, ssDAF-12 act 0, hgDAF12 agonist 6 and hcDAF-12 act 4.
Screening Cc1ccc(NCc2ccccc2F)cc1 returned DAX1 inh 0, ssDAF-12 act 0, hgDAF12 agonist 4 and hcDAF-12 act 6.2*.
CCOc1ccc(CN(C(=O)c2cc3ccccc3oc2=O)C2CCS(=O)(=O)C2)cc1 (configuration not stated) was read as Wnt bcat act 3, esBAF inh 76*, DAX1 inh 1, ssDAF-12 act 1, hgDAF12 agonist 2 and hcDAF-12 act 3.
Screening COc1cccc(C(=O)Nc2nnc(C3CCCO3)s2)c1 (configuration not stated) returned DAX1 inh 2, ssDAF-12 act 1.0*, hgDAF12 agonist 9 and hcDAF-12 act 2.
`Cc1ccc(C(=O)Nc2ncccc2S(=O)(=O)c2ccccc2)cc1` gave Wnt bcat act 20, esBAF inh 113*, DAX1 inh -1, ssDAF-12 act -1, hgDAF12 agonist 2 and hcDAF-12 act 0.
CCc1noc2cc(-c3ccccc3)n(C)c(=O)c12 was read as Wnt bcat act 1, DAX1 inh 3, ssDAF-12 act 0, hgDAF12 agonist 13* and hcDAF-12 act 3.
`COc1ccc(Cn2c(-c3ccc(Br)cc3)c[n+]3ccccc23)cc1` gave Wnt bcat act 58*, esBAF inh -16, DAX1 inh -1, ssDAF-12 act 0, hgDAF12 agonist 3 and hcDAF-12 act 4.
Screening C[C@H](CO)N1C[C@H](C)[C@@H](CN(C)Cc2cccc(F)c2)Oc2cc(-c3ccc(F)cc3)ccc2S1(=O)=O returned esBAF inh 3.
Screening O=c1c2cc(NC(=S)N3CCCCC3)ccc2nc2n1CCCCC2 returned Wnt bcat act 2, esBAF inh 5, DAX1 inh -1, ssDAF-12 act 1.1*, hgDAF12 agonist 5 and hcDAF-12 act 0.
Cn1cnnc1SCC(=O)NCc1ccccc1 was read as Wnt bcat act -2, DAX1 inh 1, ssDAF-12 act -2, hgDAF12 agonist 12* and hcDAF-12 act 1.
For Cc1ccc(C(=O)OC(C)C(=O)Nc2ccc3c(c2)OCO3)c(O)c1 (configuration not stated) the results were Wnt bcat act -6, esBAF inh 50*, DAX1 inh -1, ssDAF-12 act -1, hgDAF12 agonist 6 and hcDAF-12 act 4.
Cc1ccc(CNC(=O)CSCc2ccccc2F)cc1 was read as Wnt bcat act 5, DAX1 inh 2, ssDAF-12 act -1, hgDAF12 agonist 13* and hcDAF-12 act -1.
`CCCNC(=O)c1cc(Cl)c(NC(=O)C2=C(C)OCCS2)cc1OC` gave Wnt bcat act 3, esBAF inh 8, DAX1 inh -1, ssDAF-12 act -1, hgDAF12 agonist 2 and hcDAF-12 act -2.
